High-throughput results (PubChem BioAssay)
VP16 counter – VP16 counterscreen qHTS for inhibitors of ROR gamma transcriptional activity; Potency, µM (top dose mostly 53.6 µM), for the others: top-dose activity, negative = inhibition, usual class: inhibitors; AID 2546, 2010; 310,000 tested, 3.5% active; Drosophila S2 Gal4-VP16 UAS-luciferase, luminescence, 20 h;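 note: Gal4-VP16 expression switched on by copper sulfate through the metallothionein promoter; % is set by controls: 0 for no effect and ±100 for the full control effect; nearly all actives have a fitted effect of over 50% in size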
HepG2 viability – qHTS for Inhibitors of TGF-b: Cytotox Counterscreen; HepG2 CAGA-GFP viability, ATP luminescence, 18 h; Potency, µM (titrated, usually from 46.1 µM), inactives show top-dose activity change, negative = cytotoxicity, actives largely listed as cytotoxic; 410,000 tested, 0.76% active; AID 588856, 2011
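HepG2 CAGA-GFP cells (1000/well, DMEM with 1% FBS) received compound, then TGF-beta at 500 pg/mL final, and were incubated 18 hours at 37 degrees C. Viability was read by CellTiter-Glo luminescence. Media-only wells were set as complete cell-killing and DMSO as no toxicity.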
ATXN2 expr inh – Primary qHTS for Inhibitors of ATXN expression; AID 1745845, 2022; HEK-293 ATXN2-luciferase reporter, luminescence, 24 h; Potency, µM (series often up to 57 µM), for inactives: at the highest dose activity change, negative = inhibition, most hits filed as inhibitors; 360,000 tested, 0.72% active; note: % is set by controls: 0 for no effect and ±100 for the full control effect; nearly all actives have a fitted effect of over 55% in size
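ATXN2-luciferase reporter cells (luciferase flanked by upstream and downstream ATXN2 gene portions) were treated 24 h at 37 °C with compounds at up to 57 uM. SteadyGlo luminescence gave expression; GF-AFC fluorescence gave viability.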
TGFb SMAD3 inh – qHTS for Inhibitors of TGF-b | HepG2 CAGA-GFP TGF-b/SMAD3 reporter, GFP fluorescence, 18 h; TGF-beta stimulated, 500 pg/mL final | 410,000 tested, 1.2% active | Potency, µM (doses to about 46.1 µM), for inactives: at the highest dose activity, negative = inhibition, actives largely listed as inhibitors; note: % is set by controls: 0 for no effect and ±100 for the full control effect; nearly all actives have a fitted effect of over 65% in size
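Smad-responsive CAGA-GFP expression was quantified in HEPG2 cells exposed to compounds and 500 pg/mL final TGF-beta for 18 h at 37 degrees C; unstimulated wells defined full inhibition.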
S2 tox – Viability Counterscreen for Primary qHTS for Inhibitors of ATXN expression; S2 cells (HEK-293 line with an ATXN2-luciferase reporter) viability, CellTiter-Fluor protease fluorescence, 24 h; Potency, µM (highest dose often 56.7 µM), most hits filed as cytotoxic; 400,000 tested, 0.49% active; AID 651635, 2014; note: nearly all actives have a fitted effect of over 40% in size
RORg inh – qHTS for inhibitors of ROR gamma transcriptional activity; Nuclear receptor ROR-gamma (Mus musculus), P51450; Drosophila S2 Gal4-RORgamma UAS-luciferase reporter, 20 h; Potency, µM (doses to about 53.6 µM), inactives show top-dose activity change, negative = inhibition, most hits filed as inhibitors; 310,000 tested, 5.4% active; AID 2551, 2010; note: % is set by controls: 0 for no effect and ±100 for the full control effect; nearly all actives have a fitted effect of over 60% in size
Target sequence (P51450 whole entry, looked up, the tested form may be a part): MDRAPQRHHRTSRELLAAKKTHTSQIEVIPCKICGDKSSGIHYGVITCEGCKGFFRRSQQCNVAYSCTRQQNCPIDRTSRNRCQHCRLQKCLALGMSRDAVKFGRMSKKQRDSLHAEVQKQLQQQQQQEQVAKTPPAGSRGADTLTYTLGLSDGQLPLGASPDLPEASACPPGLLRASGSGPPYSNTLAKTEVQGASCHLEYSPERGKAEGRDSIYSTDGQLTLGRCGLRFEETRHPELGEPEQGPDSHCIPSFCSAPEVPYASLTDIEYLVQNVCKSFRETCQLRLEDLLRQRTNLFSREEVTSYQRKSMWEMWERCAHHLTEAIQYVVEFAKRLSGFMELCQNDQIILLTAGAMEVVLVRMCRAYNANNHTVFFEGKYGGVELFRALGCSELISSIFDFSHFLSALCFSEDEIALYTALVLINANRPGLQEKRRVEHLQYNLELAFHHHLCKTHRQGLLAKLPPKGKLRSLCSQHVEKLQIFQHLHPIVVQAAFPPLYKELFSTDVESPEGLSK
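Read-out: Photinus luciferase luminescence; inhibitors lower reporter signal. Insect Schneider cells with Gal4-ROR gamma fusion under metallothionein promoter, UAS reporter; 700 uM final copper sulfate induction, 20 hr, ambient temperature.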
Starred values were filed as active, the others as inactive; i = inactive; u = inconclusive; x = no result shown; [ ] = dose if it differs, or a comment. Sampled rows, rich in hits. Any-hit rate of the full collection: about 6.3%. Calls come from the whole dose curve; as a rule, active = well fitted curve in the direction sought with a large enough effect; inconclusive = small, poorly fitted or top-dose-only effect, or another doubt; inactive = no such curve, though single readings can be large; an effect the other way counts as inactive or inconclusive. Potency is the fitted concentration of half-maximal effect.

SMILES	VP16 counter	HepG2 viability	ATXN2 expr inh	TGFb SMAD3 inh	S2 tox	RORg inh
O=C1c2oc3ccccc3c(=O)c2C(c2ccccc2)N1Cc1ccc2c(c1)OCO2 (configuration not stated)	x	6%	7%	22%	i	x
Cc1cc(-c2ccnc(-n3ncc(C(=O)N(C)CC(O)c4ccccc4)c3C)n2)c(C)s1 (configuration not stated)	x	x	x	x	i	x
COc1cc(C2Nc3ccccc3-c3nnc(SCc4ccc(C)cc4)nc3O2)cc(OC)c1O (configuration not stated)	x	-5%	-25%	21%	i	x
S=c1[nH]nc(-c2ccncc2)n1/N=C/c1cccc(Cl)c1	-23%	-26%	-28%	2%	i	4.5µM*
CCOC(=O)Cc1c(C)nc2c(-c3ccc(Cl)cc3)c[nH]n2c1=O	16µM*	-28%	u	u	u	5.6µM*
CCc1cnc2c(c1SCC(=O)NCc1ccc(C)cc1)c(=O)n(C)c(=O)n2C	x	-1%	12%	-19%	i	x
COCCNC(=S)N/N=C(\C)c1ccc(OC)cc1	1.3µM*	-1%	5%	u	i	0.63µM*
C(=N\Nc1nc2ccccc2[nH]1)/c1ccccc1	u	-9%	31%	-8%	i	10µM*
CCOC(=O)c1ccc(N2C(=O)c3[nH]nc(-c4ccc(OCC)cc4)c3C2c2ccc(OC)cc2OC)cc1 (configuration not stated)	x	-16%	-5%	u	i	x
FC(F)(F)c1ccc(Cl)c(NC(=S)NC2CC2)c1	18µM*	2%	1%	-23%	u	16µM*
O=C(COC(=O)/C=C/c1ccccc1[N+](=O)[O-])NC(=O)NC1CCCC1	x	23%	4%	-13%	i	x
CCOC(=O)c1c(C)[nH]c(C)c1S(=O)(=O)NCc1ccccc1C	-7%	1%	7%	18%	i	21%
COC(=O)c1ccc(NC(=O)C(=O)NCCc2csc3nc(-c4ccccc4F)nn23)cc1	x	9%	-1%	1%	u	x
Cc1cc(N2CCN(c3ccccc3)CC2)nc(-c2ccccc2O)n1	2%	-2%	-3%	-5%	u	3%
COCCNC(=S)N(CCc1c(C)[nH]c2ccc(C)cc12)Cc1ccco1	-10%	-16%	-28%	-11%	i	11µM*
Cc1cc(C)c2c(NC(=S)NC(=O)c3ccccc3)nn(C)c2n1	5µM*	15%	x	-7%	i	1.4µM*
COc1cc(C=O)ccc1OCc1cccc(Br)c1	u	-21%	63%	-1%	i	u
Cc1c(C(C)C)c(=O)n(-c2ccccc2)n1C	2%	x	9%	x	i	-11%[10 µM]
CCCCC(=O)NC(=S)Nc1nnn(CCC)n1	0.56µM*	-18%	-14%	u	i	0.11µM*
CNC(=S)N/N=C/c1cn(Cc2c(F)cccc2Cl)c2ccccc12	5µM*	-4%	-9%	6%	u	0.45µM*
Cc1ccc(Cl)c2sc(N3CCN(C(=O)C4CC4)CC3)nc12	x	-24%	u	-13%	i	x
CCc1nc2ccc(C(=O)NCCCN3CCCC3=O)cn2c1N(C)C(=O)C1CCCCC1	x	2%	12%	2%	u	x
Cc1cc(Nc2ccccc2)n(-c2ccccc2)n1	11%	0%	-20%	-12%	i	-6%
CC(C)c1ccc(/C=N/NC(=O)c2nnn(-c3nonc3N)c2CSC2=NCCS2)cc1	u	2%	-11%	-14%	i	16µM*
Cc1nc2sccn2c1CN1CCC2(CC1)CC2C(=O)Nc1ccc2c(c1)OCO2 (configuration not stated)	x	x	x	x	i	x
SMILES	VP16 counter	HepG2 viability	ATXN2 expr inh	TGFb SMAD3 inh	S2 tox	RORg inh
CS/C(N)=N/N=C/c1c(O)ccc2ccccc12	7.1µM*	-34%	4%	u	i	0.89µM*
CCc1ccc(Sc2cc(C(=O)NCc3ccccc3OC)c3ccccc3n2)cc1	x	-23%	-9%	0%	i	x
O=C1c2ccccc2C(=O)N1CCC#C/C=C1\c2ccccc2C(=O)N1c1ccccc1	x	1%	-15%	u	28µM*	x
CC(C)c1ccc(CC(=O)N2CCC2(C)C(=O)Nc2ccc3c(c2)OCCO3)cc1 (configuration not stated)	x	-11%	-26%	19%	i	x
CC1CCC(C(C)C)C(OC(=O)COC(=O)c2cccn2C)C1 (configuration not stated)	2%	-78%	1%	-1%	i	13%[10 µM]
CCN(Cc1ccncc1)S(=O)(=O)c1ccc(C(C)=O)cc1	7.9µM*	-15%	-2%	-27%	i	31%
COc1ccccc1/C=C\C=N\n1c(C2CCCCC2)n[nH]c1=S	u	-54%	x	0%	x	2.2µM*
COc1ccc(/C=N/NC(=S)Nc2ccccc2)cc1COc1cccc(C)c1C	0.71µM*	-4%	-5%	11%	i	0.35µM*
Cc1noc(C)c1-c1nccc(N(C)C)n1	-18%	x	x	x	x	-41%
CCCCCCCCCn1c2c(c(=N)c3c1CCC3)CCC2	u	-72%	2µM*	4.5µM*	u	62%
COC(=O)c1[nH]c2c(c1C)C(=O)CC(c1cc(OC)c(OC)c(OC)c1)C2 (configuration not stated)	u	3%	x	5%	i	u
CCCCN(CC)CCNC(=O)c1ccc2c(Cl)c3c(nc2c1)CCC3	-8%	-39%	-35%	12%	i	-11%
O=C(NC1=NCCS1)C12CC3CC(CC(C3)C1)C2	22µM*	5%	2%	1%	i	7.1µM*
Cc1n[nH]c(=O)n1-c1ccc(OC(F)(F)F)cc1	-6%	-1%	4%	-2%	i	26%
Cc1ccsc1/C=N/NC(=O)c1ccc([N+](=O)[O-])cc1	4.5µM*	-31%	18%	-3%	i	1µM*
C=CCc1ccc(OCCn2cccc2C=O)c(OC)c1	0.56µM*	-12%	70%	-5%	i	0.63µM*
CC(C)N(CCO)Cc1nc(N2CCOCC2)c2cc(Cl)ccc2n1	x	x	x	x	i	x
CCOc1ccccc1-c1nc(SCC(=O)c2ccc(OC)c(Br)c2)n[nH]1	x	-20%	x	19%	x	x
O=C1c2ccccc2NC(c2ccccc2OCc2ccccc2)N1Cc1ccco1 (configuration not stated)	x	-30%	x	u	x	x
NCCC(=O)[N-][C@@H](Cc1cnc[nH]1)C(=O)O.[Zn]	x	x	x	x	i	x
COC(=O)c1ccc(CN2C(=O)c3ccccc3S2(=O)=O)cc1	4%	0%	-8%	u	i	12%
